15-hLO-2 inh – inhibitors of human 15-lipoxygenase 2 (ALOX15B) | O15296 | purified 15hLO-2, xylenol orange hydroperoxide absorbance | 110,000 tested, 0.56% active | Potency, µM (doses to about 57.1 µM), for the others: at the top dose activity change, negative = inhibition, actives largely listed as inhibitors; note: potency is the fitted concentration of half-maximal effect; nearly all actives have a fitted effect of over 60% in size
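Purified human 15hLO-2 (50 nM final) preincubated with compounds 15 min at room temperature in 25 mM Hepes pH 7.5, 0.01% Triton X-100, then 45 uM arachidonic acid added for 90 min; hydroperoxide detected via ferrous/xylenol orange, 573/405 nm absorbance ratio.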
12-hLO inh – inhibitors of human 12-lipoxygenase (ALOX12) | purified 12-hLO, xylenol orange hydroperoxide absorbance | Potency, µM (top dose mostly 57.1 µM), inactives show at the highest dose activity change, negative = inhibition, usual class: inhibitors | P18054 | 150,000 tested, 0.12% active | AID 1452; note: potency is the fitted concentration of half-maximal effect; nearly all actives have a fitted effect of over 55% in size
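Xylenol orange chromogenic assay: hydroperoxide from 12hLO oxidises Fe(II), giving red-shifted Fe(III)-XO absorbance. Conditions: 150 nM enzyme, 40 uM arachidonic acid, 25 mM Hepes pH 7.0, 0.01% Triton X-100, 30 min, room temperature.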
HPGD inh – HPGD (human) dehydrogenase inhibition; 150,000 tested, 4.3% active; P15428; Potency, µM, for inactives: at the highest dose activity change, negative = inhibition, most hits filed as inhibitors; purified HPGD, NADH fluorescence kinetic, PGE2 substrate; active = well fitted inhibition curve with a large enough effect, not every such curve was filed as active; inconclusive = small, poorly fitted or top-dose-only effect, or another doubt; inactive = no such curve, though single readings can be large or run the other way; note: potency is the fitted concentration of half-maximal effect
Target sequence (P15428 whole entry, looked up): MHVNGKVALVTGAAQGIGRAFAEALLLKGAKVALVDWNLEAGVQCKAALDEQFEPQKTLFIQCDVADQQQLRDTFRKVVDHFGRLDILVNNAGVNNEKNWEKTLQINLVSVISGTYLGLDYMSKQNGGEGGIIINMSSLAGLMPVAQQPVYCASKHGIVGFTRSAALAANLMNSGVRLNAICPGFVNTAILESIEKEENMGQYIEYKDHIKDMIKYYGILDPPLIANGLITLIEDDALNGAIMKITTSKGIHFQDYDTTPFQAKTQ
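NADH formation kinetics: reaction with 30 uM PGE2 and 1 mM NAD+ (final), 20 nM enzyme, Tris-HCl pH 8 with Tween 20, after 15 min compound preincubation at room temperature. Fluorescence change, last versus first of five reads.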
PNC assembly inh – blocks assembly of the perinucleolar compartment; 140,000 tested, 3.1% active; PC3M PTB-GFP, PNC prevalence imaging, 16 h; hits give low values; activity change (PNC), negative = inhibition, % at 10 µM;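 active = readout at or below -70, meaning at least 70% loss of cells showing the perinucleolar compartment, a nuclear body marking cancer cells; inconclusive = readout between -30 and a set limit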;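 note: plate controls were DMSO wells for no effect and camptothecin positive control wells for full effect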
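Compounds are pinned in duplicate onto adhered PC3M cells stably expressing GFP-tagged PTB and incubated 16 h at 37 C. Cells are then fixed, nuclei stained with Hoechst, and PNC-positive cells counted.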
IMPase Li inh – IMPase inhibition in cells with lithium potentiation | CHO-M1 cells, IP1 TR-FRET (IP-One), carbachol + lithium | Potency, µM (titrated, usually from 59.4 µM), for the others: top-dose activity, negative = IMPase inhibition, hits mostly inhibitors | 210,000 tested, 0.35% active;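 note: IP1 builds up when IMPase is blocked and the TR-FRET signal falls; potency is the fitted concentration of half-maximal effect; plate controls were basal vehicle for no effect and high inhibitor control for full effect; nearly all actives have a fitted effect of over 50% in size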
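CHO cells stably expressing M1 receptor (2000/well) were cultured 16–30 h, then exposed to compounds with a small lithium addition for 30 min at 37C. IP1 was measured by TR-FRET competition; AC50 from Hill fits.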
IMPase inh – membrane-permeable compound that blocks inositol monophosphatase; P97697; CHO-M1 cells, IP1 accumulation, HTRF TR-FRET ratio; inhibition (IP1 accumulation), % at 46.1 µM; 120,000 tested, under 10 active; active = well fitted curve in the direction sought with a large enough effect in the signal ratio, not every such curve was filed as active; inconclusive = small, poorly fitted or top-dose-only effect, or a change in a side signal; inactive = no such curve, though single readings can be large or run the other way; the % refers to the signal ratio;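 note: cells stimulated with carbachol in lithium chloride buffer; plate controls were DMSO basal wells for no effect and reference inhibitor wells for full effect; higher means more IMPase inhibition seen as more IP1 and lower FRET ratio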
Target sequence (P97697 whole entry, looked up): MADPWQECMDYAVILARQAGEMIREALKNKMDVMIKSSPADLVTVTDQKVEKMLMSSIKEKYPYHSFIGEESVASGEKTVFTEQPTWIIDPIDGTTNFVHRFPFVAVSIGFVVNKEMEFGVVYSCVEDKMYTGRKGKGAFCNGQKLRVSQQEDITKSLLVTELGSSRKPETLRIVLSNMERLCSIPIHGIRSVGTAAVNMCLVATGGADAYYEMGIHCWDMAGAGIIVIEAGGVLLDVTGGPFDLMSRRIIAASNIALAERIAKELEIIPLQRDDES
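Cellular IMPase inhibition is scored as a rise in cytosolic IP1, detected by competitive TR-FRET between d2-labelled IP1 and a europium anti-IP1 antibody. M1-expressing CHO cells were stimulated with carbachol for 30 min at 37C, with lithium (50 mM LiCl) present in the buffer.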
Starred values were filed as active, the others as inactive; u = inconclusive; x = no result shown; [ ] = remark or other dose. A selection: hits, their analogues and other compounds. The true share with any hit is near 5.3%. Unless noted, calls come from the whole dose curve; as a rule, active = well fitted curve in the direction sought with a large enough effect; inconclusive = small, poorly fitted or top-dose-only effect, or another doubt; inactive = no such curve, though single readings can be large; an effect the other way counts as inactive or inconclusive. Unless noted, % is set by controls: 0 for no effect and ±100 for the full control effect.

SMILES	15-hLO-2 inh	12-hLO inh	HPGD inh	PNC assembly inh	IMPase Li inh	IMPase inh
CCC(C)(C)NC(=O)c1cc([N+](=O)[O-])ccc1N1CCOCC1	x	-6%	-10%	19	-2%	0
CC(C)(C)c1cc(Cc2ccccc2)[nH]n1	39%	0%	20µM*	24	4%[38.3 µM]	-9
COc1ccc(CCN2C(=NC(=O)CC(C)C)SC3CS(=O)(=O)CC32)cc1 (stereo not drawn)	-10%	-5%	0%	u	32%[38.3 µM]	3
Cc1nc(N2CCOCC2)c2nc(-c3ccccc3)n(CCN3CCOCC3)c2n1	32%	-1%	u	x	-9%	x
COCCCN1C(=O)C(=O)/C(=C(/O)c2ccc(OC(C)C)cc2)C1c1cccnc1 (stereo not drawn)	8%	-13%	-17%	4	11µM*	-21
C=CCOc1ccccc1/C=N/O	0%	-5%	16µM*	9	-11%[38.3 µM]	3
O=C(NC1CCCc2ccccc21)C12CC3CC(CC(O)(C3)C1)C2 (stereo not drawn)	x	x	x	x	2%	x
COc1ccc2c(c1)N(C[C@@H](C)CN(C)C)c1ccccc1S2	8%[25.6 µM]	1%[25.6 µM]	-3%	x	16%	12[20.6 µM]
O=C(NCc1ccccc1)c1cc2ccccc2o1	-10%	6%	18µM*	-20	40%[38.3 µM]	5
CC(C)(C)OC(=O)NCc1nc(N)n[nH]1	x	4%	-12%	-100*	1%	-6
O=C(CSc1nnc(-c2ccco2)n1Cc1ccco1)NCc1ccccc1	-6%	3%	-21%	-94*	24%[38.3 µM]	2
CCOC(=O)/C(C#N)=C1/C=CN(C)C=N1	-1%	-5%	25µM*	7	-15%[38.3 µM]	2
COC(=O)c1sc(NC(=O)c2ccco2)nc1C	-7%	-1%	u	11	10µM*	-3
NC(=O)Nc1ccc(C(=O)OCC(=O)Nc2ccc([N+](=O)[O-])cc2C(F)(F)F)cc1	x	-3%	-16%	-23	-2%	x
CCOc1cccc(NC(=O)C2CC(=O)NC(=Nc3ccccc3)S2)c1 (stereo not drawn)	1%	-1%	5%	-4	8%[38.3 µM]	7
CCOC(=O)/C(C#N)=C/c1cc(C)n(-c2ccccc2)c1C	u	-3%	-23%	25	6%[38.3 µM]	12
CCCN1CCN(c2ncnc3c2nnn3Cc2ccccc2)CC1	36%	13%	25µM*	4	55%[38.3 µM]	7
O=C(CSc1nc(-c2ccccc2)nc2ccccc12)Nc1nccs1	-2%	7%	-9%	39	25µM*	u
CC(=O)c1cc(CN2CCN(Cc3ccccc3)C(CCO)C2)cs1 (stereo not drawn)	x	x	x	x	8%	x
Cc1cc(C(=O)CSc2n[nH]c(-c3ccccc3F)n2)c(C)n1Cc1cccs1	-11%	-4%	13µM*	u	18%[38.3 µM]	-2
O=C(c1ccccc1)c1ccccc1C(=O)N1CCOCC1	-1%	5%	-1%	10	10%[38.3 µM]	0
O=C(c1cccs1)n1nc(-c2ccco2)nc1SCc1ccccc1	8%	2%	u	20	32%[38.3 µM]	3
COc1ccc(-c2cnc(-c3cccnc3)o2)cc1	x	x	u	x	-5%	x
CSc1ccccc1NC(=O)c1ccccn1	x	x	x	x	-3%	x
O=C(OCc1ccc(F)cc1)c1ccc2ccccc2n1	x	x	x	x	17%	x
SMILES	15-hLO-2 inh	12-hLO inh	HPGD inh	PNC assembly inh	IMPase Li inh	IMPase inh
COC(=O)c1csc(C(=O)c2c[nH]c3ccccc23)n1	-7%[0.0915 µM]	1%[0.00818 µM]	-13%	x	-1%	x
COC(=O)c1ccc(CN2CCN(CC=C(C)C)C(CCO)C2)cc1 (stereo not drawn)	x	x	x	x	1%	x
Cc1cccc(OCc2nnc(SCC(=O)Nc3ccc(C)cc3C)o2)c1	x	x	x	x	x	4
CN1CCN(NC(=O)CN2C(=O)/C(=C/c3ccccc3Cl)SC2=S)CC1	15%	-4%	13µM*	-10	3%	6
CCC(=O)Nc1ccc(C(=O)NNC(=O)COc2cccc(C)c2)cc1	x	0%	-15%	4	-2%	x
COc1ccc2c(c1O)-c1ccccc1CCN(C)C2	x	x	x	x	7%	x
CCCCOc1ccc(C(=O)N2CCCC2C(=O)O)cc1 (stereo not drawn)	x	0%	-18%	-100*	2%	u
O=S(=O)(CC(CN1CCCC1)N1CCCC1)c1ccc2ccccc2c1 (stereo not drawn)	x	1%	-11%	-100*	9%	-6
CCOC(=O)c1c(-c2ccccc2)oc2ccc(N(C(C)=O)S(=O)(=O)c3cc(C)ccc3C)cc12	x	x	x	x	x	-3
C=CCn1c(SCC(=O)N2CCN(c3ccc(F)cc3)CC2)nnc1-c1cccs1	-5%	2%	-11%	-96*	u	-22
CN(C)c1ncc2nc(-c3ccccc3)c(=O)n(CCc3ccccc3)c2n1	1%	x	x	x	-11%	x
c1ccc(Cn2ncc3c2ncn2c(-c4ccncc4)nnc32)cc1	0%	2%	-20%	1	-21%[38.3 µM]	7
Cc1c(C(Nc2ccccn2)c2ccccc2)c(=O)n(-c2ccccc2)n1C (stereo not drawn)	x	0%	-11%	-100*	6%	1
CS(=O)(=O)Nc1ccc(Cc2ccc(NS(C)(=O)=O)cc2)cc1	7%[2.29 µM]	-2%	u	-22	12%[38.3 µM]	-6
COc1ccc(Oc2nc(SC)nc3ccccc23)cc1	-3%[11.4 µM]	3%	-14%	-28	10µM*	-8[1.84 µM]
Cn1c(=O)c(Nc2ccc(O)cc2)c2c3c(cccc31)C(=O)c1ccccc1-2	x	-4%	25µM*	-18	26%	x
COc1cccc(CSc2nc3ccccc3cc2C=O)c1	u	-13%	13µM*	u	15%[38.3 µM]	5
O=c1cc(-c2ccc(O)c(O)c2)oc2ccccc12	u	-20%	7.1µM*	x	53%	x
Nc1nc(Cl)nc2ccc(Br)cc12	x	-4%	-8%	11	-19%	x
COc1cc(/C=N/NC(=S)N/N=C/c2cc(OC)c(OC)c(OC)c2)cc(OC)c1OC	x	-15%	u	-109*	-8%	x
CCN(CC)CCn1cnc2c([nH]c3cccc(OC)c32)c1=O	6%[11.4 µM]	3%	u	30	-20%[38.3 µM]	-11[1.84 µM]
Cc1c(O)c2cccnc2[nH]c1=O	x	-1%	-8%	3	-2%	x
